Source: PubChem (National Center for Advancing Translational Sciences (NCATS))
PINK1 modulator: PINK1 expression modulation | PINK1 immunofluorescence, high-content cytometry, 24 h | Potency, µM (top dose mostly 76.6 µM), most hits filed as activators | actives 0.2% (n = 410,000) | AID 624263; active = well fitted activation curve with a large enough effect; inconclusive = small, poorly fitted or top-dose-only effect; cell line not stated here; note: nearly all actives have a fitted effect of over 65% in size
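Readout is PINK1 immunofluorescence, quantified alongside mitochondrial, cell and nuclear markers by laser-scanning microplate cytometry. Cells from a stable line were exposed to compound titrations (5 concentrations) for 24 hours, with CCCP controls.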
MCF10A rerep: inducers of DNA re-replication in MCF 10A breast cells | AID 624296 | MCF 10A DNA re-replication, Hoechst nuclear intensity, 48 h | Potency, µM (top dose mostly 46.1 µM), usual class: activators | actives 2.9% (n = 350,000); note: nearly all actives have a fitted effect of over 50% in size
KB-3-1 tox: kills parental KB-3-1 adenocarcinoma cells. KB-3-1 viability, CellTiter-Glo ATP luminescence, 72 h. Potency, µM (titrated, usually from 46.1 µM), hits mostly cytotoxic. actives 1.4% (n = 400,000). AID 1347075; note: nearly all actives have a fitted effect of over 60% in size
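Multi-concentration cytotoxicity screen in KB-3-1 cells grown in DMEM lacking phenol red with 10% FBS. After 72 h at 37 °C with compound, ATP-dependent luminescence was recorded.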
SW480 rereplic: induces DNA re-replication in SW480 colon adenocarcinoma cells; SW480 DNA re-replication, Hoechst DNA content imaging, 48 h; actives 1.8% (n = 340,000); Potency, µM (doses to about 46.1 µM), most hits filed as activators; note: nearly all actives have a fitted effect of over 55% in size
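Image-based DNA-content assay: after two days of treatment, nuclei were labelled with the DNA dye Hoechst and imaged, and hits were compounds raising the count of nuclei showing high fluorescence intensity.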
KB-V1 cytotox: KB-V1 MDR subline cytotoxicity; KB-V1 MDR cells viability, CellTiter-Glo, 72 h; Potency, µM (top dose mostly 46.1 µM), usual class: cytotoxic; actives 3.4% (n = 400,000); note: nearly all actives have a fitted effect of over 60% in size
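Compound-treated KB-V1 multidrug-resistant cells, 72 h, 37 degrees C; viability by CellTiter-Glo. Fitted qHTS curves give the values.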
A number is an active result; i = inactive; ? = inconclusive; nt = not tested or not shown; [ ] = another dose, or the depositor's remark. Compounds with a hit are over-represented: about 6.7% of the library has one in this group of screens. Unless noted, calls come from the whole dose curve; as a rule, active = well fitted curve in the direction sought with a large enough effect; inconclusive = small, poorly fitted or top-dose-only effect, or another doubt; inactive = no such curve, though single readings can be large; an effect the other way counts as inactive or inconclusive.

SMILES	PINK1 modulator	MCF10A rerep	KB-3-1 tox	SW480 rereplic	KB-V1 cytotox
CCN1C(=O)/C(=C/c2nc3ccccc3c(=O)n2-c2ccccc2)c2ccccc21	i	?	23µM	?	i
CCCCOC(=O)CSC1=C(C#N)C(c2cccnc2)C(C(=O)OCC)=C(c2ccccc2)N1 (centres undefined)	i	18µM	i	23µM	i
COC(=O)c1cc(-c2ccc(OC)c(OC)c2)c2c(=O)[nH]c(=O)n(C)c2n1	i	6.51µM	i	i	i
CN(c1ccccc1)S(=O)(=O)c1cccc(C(=O)NC2CCCCC2)c1	i	?	i	i	15µM
Cc1cc(N2CCC(C)CC2)nc2ccc(NC(=O)/C=C/c3cccc(Cl)c3)cc12	i	nt	i	nt	i
CCc1nnc(NC(=O)c2nc(S(=O)(=O)Cc3ccccc3)ncc2Cl)s1	i	0.82µM	23.1µM	?	?
CCOC(=O)c1c(-c2ccccc2)oc2ccc(O)c(CN3CCN(C)CC3)c12	i	23µM	?	i	21µM
Fc1ccc(N2CCN(c3ncnc4c3nnn4Cc3ccccc3Cl)CC2)cc1	i	?	?	i[9.22 µM]	i
CCOC(=O)C1=C(c2ccccc2)NC(SC)=C(C#N)C1c1cccnc1 (centres undefined)	i	i	i	?	i
Cc1cccc(N2C(=O)CCSC23C(=O)N(Cc2ccc(F)cc2)c2ccccc23)c1 (centres undefined)	i	nt	i	nt	i
CCOc1ccc(-c2cc(C(=O)OC)nc3c2c(=O)n(C)c(=O)n3C)cc1	i	23.1µM	i	?	i
COc1ccc(-n2c(SCCC#N)nnc2-c2cc(Cl)ccc2OC)cc1Cl	i	16µM	?	?	?
COc1cc(OCc2ccc(C)cc2)ccc1CNC[C@H]1O[C@@H](n2cnc(C(N)=O)n2)[C@H](O)[C@@H]1O	i	i	i	i	i
CCn1c2ccccc2c2cc(NC(=O)CSc3nnc(-c4cccc(F)c4)o3)ccc21	i	5.17µM	7.31µM	?	11.6µM
CN(Cc1ccccc1)C(=O)c1cc(-c2ccc(Br)cc2)on1	i	i	?	i	14.6µM
CC(C)(C)n1nnnc1C(c1cccs1)N(Cc1ccccc1)Cc1cccnc1 (centres undefined)	i	i	?	i[9.22 µM]	?
COc1ccc2c(c1)O[C@H](c1ccc3c(c1)OCO3)[C@@H](OC(=O)N[C@H]1CCCc3ccccc31)C2=O	i	i	i	i	i
Cc1ccc(S(=O)(=O)N(Cc2cc3cc4c(cc3[nH]c2=O)OCCO4)CC2CCCO2)cc1 (centres undefined)	i	i	i	i	i
O=C(Nc1cccc(Cl)c1)c1csc(COCCO)n1	i	nt	i	nt	i
Cc1cn([C@H]2C[C@H](O)[C@@H](/C=C/C(=O)NCCc3ccc4c(c3)OCO4)O2)c(=O)[nH]c1=O	i	nt	i	nt	i
CCCCS(=O)(=O)/C=C\C1C2C=CC(C2)C1S(=O)(=O)CCCC (centres undefined)	i	i	i	i	i
COc1ccc(CNC(=O)CCCCCn2c(=O)[nH]c3ccccc3c2=O)cc1	i	nt	i	nt	?
CC(=O)c1cccc(-c2ccnc3c2CC(C(=O)NCCc2ccccc2)O3)c1 (centres undefined)	i	nt	2.3µM	nt	3.3µM
Cc1cc(Br)cc(Cl)c1OCC(=O)NC(=O)NCc1ccccc1	i	18.4µM	i	i	i
COC(=O)c1cn([C@@H]2C[C@@H](C(=O)Nc3cccc(SC)c3)N(C3CCCCCC3)C2)nn1	i	nt	nt	nt	nt
SMILES	PINK1 modulator	MCF10A rerep	KB-3-1 tox	SW480 rereplic	KB-V1 cytotox
CCOC(=O)N1CCN(C(=O)c2ccc3nc(SCc4ccc(F)cc4)n(C)c3c2)CC1	i	i	i	i[9.22 µM]	9.2µM
Cc1ccc(-c2nnn(CC(=O)N(CC(=O)NCC3CCCO3)c3ccc(F)c(Cl)c3)n2)o1 (centres undefined)	i	i	i	i	14.6µM
CCOC(=O)C(O)C1CCc2c([nH]c3ccc(C)cc23)C1=O (centres undefined)	i	?	?	?	18µM
Cc1cccc(CN2CCN(c3ccccn3)CC2)c1	i	i	i	i	?
CCCCCCCCCS(=O)(=O)N/N=C/c1cccc([N+](=O)[O-])c1	i	15µM	i	i	i
CN(C(=O)NC1CCCCC1)[C@H]1C[C@H]2c3[nH]c4ccccc4c3CCN2C(=O)[C@H]1CO	i	nt	6.5µM	nt	i
CC1CCCC(C)N1C(=O)CSc1nc2ncnc(N)c2[nH]1 (centres undefined)	i	6.5µM	i	8.2µM	i
O=C(/C=C\c1ccco1)Nc1cc([N+](=O)[O-])ccc1F	i	?	4.1µM	0.58µM	1.2µM
COc1cccc(CSc2nc(N)cc(N)n2)c1	i	i	i	?	i
Cn1c(SCC(=O)c2ccc(F)cc2)nnc1-c1ccccc1Br	i	nt	?	nt	23.1µM
O=C(CCCSc1nc2ccccc2[nH]1)N1CCN(c2ccccc2)CC1	i	i	i	i	i
O=C(CCNS(=O)(=O)c1cccc2nonc12)N1CCN(c2cccc(Cl)c2)CC1	i	i	i	?	10µM
CCOc1ccc(-n2c(=O)c3c(C)c(C)sc3n(Cc3ccccc3C)c2=O)cc1	i	nt	i	nt	i
COC(=O)c1cn(C(=O)c2ccc(C)cc2)c2ccccc12	i	i	i	7.31µM	i
O=C(N/N=C/c1ccc2c(c1)OCO2)c1cccc2ccccc12	i	16.4µM	?	i	?
COc1ccc(NS(=O)(=O)c2cccc(NC(=O)c3ccc(Cl)nc3)c2)cc1	i	i	?	?	2.91µM
O=C(Nc1sc2c(c1C(=O)O)CCC2)c1cccs1	i	i	?	i	23.1µM
Cc1cccc(OCc2nnc(SCC(=O)Nc3ccc(C)cc3C)o2)c1	i	nt	i	nt	?
CCOc1ccc(NC(=O)Cn2c(=O)oc3cc(S(=O)(=O)NC4CCCC4)ccc32)cc1	i	nt	i	nt	i
COc1ccc(C(=O)C(CCCCC(CN(C)C)C(=O)c2ccc(OC)cc2)CN(C)C)cc1 (centres undefined)	i	?	i	?	13µM
C/C(=N\Nc1nc(C)cc(-c2ccccc2)n1)c1ccccc1	i	i	i	?	6.51µM
COCCCNC(=S)N/N=C/c1ccc(OC)c(Br)c1	i	i	i	3.3µM	i
O=C(NC(NC(=S)Nc1cccc(C(=O)O)c1)C(Cl)(Cl)Cl)OCc1ccccc1 (centres undefined)	i	i	i	i	i
Cc1ccc(-n2nc3c(=O)n(CCCC(=O)NCc4ccccc4Cl)nc(C)c3c2C)cc1	i	i	i	i	i
Cc1nc2ccc(S(=O)(=O)N(CC(=O)Nc3cccc(F)c3)Cc3ccccc3)cc2s1	i	nt	i	nt	i
CCOc1ccc(S(=O)(=O)Nc2cc(S(=O)(=O)N(CC)CC)ccc2N2CCCC2)cc1	i	i	?	?	2.6µM
O=C(Cc1ccc(F)cc1)Nc1cccc(-c2nc3cccnc3s2)c1	i	nt	nt	nt	nt
O=C(CSc1nc(-c2ccccc2)c(-c2ccccc2)o1)Nc1nnc(-c2ccccc2)s1	i	i	i	i	7.31µM
COc1ccc(Cl)cc1NC(=O)COC(=O)Cc1cc(OC)c(OC)c(OC)c1	i	i	i	i	i
